Test results reported in PubChem BioAssay.
Values joined by “and” are separate entries in the source; they are usually repeats but may differ in a detail not shown here. Equal values may be shown once. Inconclusive results are not listed. Active and inactive are the calls of the source. Unless noted, the rule behind the calls is not given here.

Key:
[1] = rapamycin-like changes in RPL19A-GFP expression – cell-based, S. cerevisiae, multiplex flow cytometry, primary screen (AID 1862; in the data active = percent of DMSO control GFP below about 86%;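 note: lower values mimic rapamycin by blocking the RPL19A rise seen in DMSO cells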); settings: S. cerevisiae RPL19A-GFP strain, flow cytometry fluorescence, 3 h; at 10 µM; stronger effect = lower value
[2] = TOR pathway GLN3 branch reporter MEP2-GFP changes – S. cerevisiae, multiplex flow cytometry, primary screen (AID 1867;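 active = GFP response, as percent of the DMSO control, above the screen-wide mean plus 3 SD, about 139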;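 note: median GFP channel fluorescence of barcode-gated MEP2-GFP cells measured by flow cytometry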); settings: S. cerevisiae MEP2-GFP strain, 3 h, at 10 µM, stronger effect = higher value
[3] = TOR pathway RTG branch CIT2 reporter changes – S. cerevisiae, GFP fusion, multiplex flow cytometry, primary screen (AID 1870;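 active = percent response above a set limit, the screen-wide mean plus 3 SD, cut at about 130% in these data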;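 note: barcoded CIT2-GFP strain pooled with four other GFP strains with rapamycin as positive control; median GFP fluorescence per well over plate mean of DMSO wells so 100% = DMSO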); settings: S. cerevisiae CIT2-GFP expression, 3 h, at 10 µM, stronger effect = higher value
[4] = TOR pathway LAP4-GFP level changes – S. cerevisiae, multiplex flow cytometry, primary screen (AID 1873;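 active = GFP signal, as percent of the solvent control, above the screen mean plus 3 SD, about 149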); settings: S. cerevisiae LAP4-GFP expression, 3 h, at 10 µM, stronger effect = higher value
[5] = reduced mouse 2C T cell binding to pMHC/ICAM-1 vesicles – MLPCN validation set, flow cytometry, LFA-1/ICAM-1 modulator project, pilot screen (AID 2523;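 active = response below a set limit, under 55% cells CD8-positive and vesicle-bound, and CD8 cells' 90th-percentile brightness under 279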;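 for vesicle binding response: mean PE anti-B7-1 fluorescence of CD8+ cells relative to row control; 100% = QL9-loaded vesicles with DMSO vehicle in the same plate row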); settings: 2C mouse CD8+ T cells, at 7 µM, stronger effect = lower value; double positive events: measured here: CD8+/vesicle+ event percentage
[6] = target: Integrin beta-1 (Homo sapiens) + Integrin alpha-4 (Homo sapiens) (UniProt P13612+P05556); test: alpha4beta1 integrin LIBS antibody binding reduction – U937 cells, HUTS-21 mAb, flow cytometry, validation set, VLA-4 allosteric modulator project, pilot screen (AID 2674;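 active = inhibition above 50%, about 3 SD of the validation set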;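 note: antibody binding induced by the VLA-4 ligand LDV present at three times its Kd; 0% = LDV ligand with antibody and no compound and 100% = antibody without LDV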); settings: HUTS-21 LIBS mAb binding, at 6.7 µM, stronger effect = higher value
Sequence of Integrin beta-1 (Homo sapiens) + Integrin alpha-4 (Homo sapiens) (P05556 whole entry, looked up): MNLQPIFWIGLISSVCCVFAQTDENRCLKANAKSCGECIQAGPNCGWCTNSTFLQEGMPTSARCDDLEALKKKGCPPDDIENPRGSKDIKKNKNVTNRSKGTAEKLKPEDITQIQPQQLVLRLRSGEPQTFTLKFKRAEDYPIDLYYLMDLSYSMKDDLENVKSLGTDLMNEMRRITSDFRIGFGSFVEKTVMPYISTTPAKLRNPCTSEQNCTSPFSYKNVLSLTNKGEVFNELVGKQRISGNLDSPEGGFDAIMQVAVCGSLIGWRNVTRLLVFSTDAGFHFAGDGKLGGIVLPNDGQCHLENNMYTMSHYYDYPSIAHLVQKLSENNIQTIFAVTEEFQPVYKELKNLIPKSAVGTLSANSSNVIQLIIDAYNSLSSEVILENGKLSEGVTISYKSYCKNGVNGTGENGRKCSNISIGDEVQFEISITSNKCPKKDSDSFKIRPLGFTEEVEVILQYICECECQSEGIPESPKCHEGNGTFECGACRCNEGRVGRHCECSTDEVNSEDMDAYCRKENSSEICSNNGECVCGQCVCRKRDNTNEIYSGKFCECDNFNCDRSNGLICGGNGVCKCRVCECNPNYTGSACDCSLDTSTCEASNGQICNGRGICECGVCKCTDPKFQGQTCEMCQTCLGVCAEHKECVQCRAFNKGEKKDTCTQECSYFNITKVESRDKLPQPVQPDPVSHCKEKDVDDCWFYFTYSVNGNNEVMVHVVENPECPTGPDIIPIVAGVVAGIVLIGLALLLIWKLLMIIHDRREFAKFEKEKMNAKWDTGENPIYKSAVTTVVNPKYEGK
Sequence of Integrin beta-1 (Homo sapiens) + Integrin alpha-4 (Homo sapiens) (P13612 whole entry, looked up): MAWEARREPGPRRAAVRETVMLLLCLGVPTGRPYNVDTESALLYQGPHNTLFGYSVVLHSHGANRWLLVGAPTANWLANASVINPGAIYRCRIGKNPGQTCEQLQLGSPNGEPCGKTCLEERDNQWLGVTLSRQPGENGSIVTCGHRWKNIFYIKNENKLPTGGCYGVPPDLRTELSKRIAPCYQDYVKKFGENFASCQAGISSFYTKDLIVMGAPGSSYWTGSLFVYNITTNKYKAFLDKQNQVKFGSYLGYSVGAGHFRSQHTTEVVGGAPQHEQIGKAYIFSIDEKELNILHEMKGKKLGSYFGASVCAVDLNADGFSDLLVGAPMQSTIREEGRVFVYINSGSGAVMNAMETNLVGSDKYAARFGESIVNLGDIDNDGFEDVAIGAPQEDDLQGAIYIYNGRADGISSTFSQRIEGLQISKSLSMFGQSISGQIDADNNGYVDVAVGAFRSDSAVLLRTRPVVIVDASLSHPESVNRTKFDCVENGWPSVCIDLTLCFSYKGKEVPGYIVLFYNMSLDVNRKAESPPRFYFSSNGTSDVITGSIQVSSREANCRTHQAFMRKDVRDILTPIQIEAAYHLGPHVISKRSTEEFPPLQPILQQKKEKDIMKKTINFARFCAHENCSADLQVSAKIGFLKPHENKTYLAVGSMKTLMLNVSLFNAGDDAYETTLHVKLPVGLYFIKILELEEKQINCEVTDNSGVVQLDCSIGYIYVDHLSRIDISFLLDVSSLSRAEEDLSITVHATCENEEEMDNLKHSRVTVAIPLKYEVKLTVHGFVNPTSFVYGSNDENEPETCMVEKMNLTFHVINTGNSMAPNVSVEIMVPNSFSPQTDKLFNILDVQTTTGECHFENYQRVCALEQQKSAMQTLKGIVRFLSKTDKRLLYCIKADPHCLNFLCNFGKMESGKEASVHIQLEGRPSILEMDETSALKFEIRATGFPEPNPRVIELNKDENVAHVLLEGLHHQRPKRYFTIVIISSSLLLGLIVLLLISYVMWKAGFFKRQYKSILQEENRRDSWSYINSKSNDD

[7] = calorie-restriction mimetic ROS inhibitors, yeast – validation compound set, pilot screen (AID 2706;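 active = superoxide response below 65% of plate, a cut near 3 SD across the whole screen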;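 note: yeast exposed to compound for one week at 30 degrees C before staining; 100% = mean of all compound wells on the same plate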); settings: S. cerevisiae aging, superoxide DHE fluorescence; at 10 µM; stronger effect = lower value
[8] = target: Beta-adrenergic receptor kinase 1 (Homo sapiens) (UniProt P25098); test: GRK2 binders displacing RNA aptamer, biochemical, validation, human GRK2, bead flow cytometry (AID 488806;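 active = aptamer binding inhibition above 30%, about 3 SD of noise from non-fluorescent compounds; inactive = inhibition at or below 30%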); settings: bead-bound GRK2, FAM-aptamer displacement, at 10 µM, stronger effect = higher value
Sequence of Beta-adrenergic receptor kinase 1 (Homo sapiens) (P25098 whole entry, looked up): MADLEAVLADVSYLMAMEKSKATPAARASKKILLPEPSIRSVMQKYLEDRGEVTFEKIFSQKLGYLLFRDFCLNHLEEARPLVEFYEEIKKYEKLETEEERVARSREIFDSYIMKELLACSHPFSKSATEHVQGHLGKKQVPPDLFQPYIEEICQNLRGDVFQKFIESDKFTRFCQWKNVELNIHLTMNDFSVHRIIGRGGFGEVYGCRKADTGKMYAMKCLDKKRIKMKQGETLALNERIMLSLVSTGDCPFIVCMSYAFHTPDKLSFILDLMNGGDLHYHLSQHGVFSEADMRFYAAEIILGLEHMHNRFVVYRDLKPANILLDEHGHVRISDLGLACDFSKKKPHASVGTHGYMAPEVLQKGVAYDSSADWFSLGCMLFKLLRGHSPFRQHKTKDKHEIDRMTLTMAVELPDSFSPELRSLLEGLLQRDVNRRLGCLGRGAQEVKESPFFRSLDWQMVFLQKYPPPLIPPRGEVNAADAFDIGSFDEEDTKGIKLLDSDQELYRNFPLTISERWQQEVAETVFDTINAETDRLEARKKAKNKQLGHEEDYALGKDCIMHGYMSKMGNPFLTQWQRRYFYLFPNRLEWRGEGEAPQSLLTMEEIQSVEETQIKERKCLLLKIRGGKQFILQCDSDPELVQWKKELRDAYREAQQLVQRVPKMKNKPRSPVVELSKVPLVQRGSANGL

[9] = target: AP-2 complex subunit beta (Homo sapiens) (UniProt P63010); test: beta-arrestin/AP2 interaction blockers – biochemical, validation set, GST-AP2 beads, flow cytometry, pilot screen (AID 504541;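 active = inhibition above 54%, about 3 SD of non-fluorescent compounds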;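 note: AP2 carries R879A mutation and is captured from E. coli lysate; bead-bound FITC arrestin peptide fluorescence measuring arrestin peptide binding to AP2; 0% = DMSO wells and 100% = excess unlabeled arrestin peptide control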); settings: FITC arrestin peptide, at 10 µM, stronger effect = higher value
Sequence of AP-2 complex subunit beta (Homo sapiens) (P63010 whole entry, looked up, one chain of several): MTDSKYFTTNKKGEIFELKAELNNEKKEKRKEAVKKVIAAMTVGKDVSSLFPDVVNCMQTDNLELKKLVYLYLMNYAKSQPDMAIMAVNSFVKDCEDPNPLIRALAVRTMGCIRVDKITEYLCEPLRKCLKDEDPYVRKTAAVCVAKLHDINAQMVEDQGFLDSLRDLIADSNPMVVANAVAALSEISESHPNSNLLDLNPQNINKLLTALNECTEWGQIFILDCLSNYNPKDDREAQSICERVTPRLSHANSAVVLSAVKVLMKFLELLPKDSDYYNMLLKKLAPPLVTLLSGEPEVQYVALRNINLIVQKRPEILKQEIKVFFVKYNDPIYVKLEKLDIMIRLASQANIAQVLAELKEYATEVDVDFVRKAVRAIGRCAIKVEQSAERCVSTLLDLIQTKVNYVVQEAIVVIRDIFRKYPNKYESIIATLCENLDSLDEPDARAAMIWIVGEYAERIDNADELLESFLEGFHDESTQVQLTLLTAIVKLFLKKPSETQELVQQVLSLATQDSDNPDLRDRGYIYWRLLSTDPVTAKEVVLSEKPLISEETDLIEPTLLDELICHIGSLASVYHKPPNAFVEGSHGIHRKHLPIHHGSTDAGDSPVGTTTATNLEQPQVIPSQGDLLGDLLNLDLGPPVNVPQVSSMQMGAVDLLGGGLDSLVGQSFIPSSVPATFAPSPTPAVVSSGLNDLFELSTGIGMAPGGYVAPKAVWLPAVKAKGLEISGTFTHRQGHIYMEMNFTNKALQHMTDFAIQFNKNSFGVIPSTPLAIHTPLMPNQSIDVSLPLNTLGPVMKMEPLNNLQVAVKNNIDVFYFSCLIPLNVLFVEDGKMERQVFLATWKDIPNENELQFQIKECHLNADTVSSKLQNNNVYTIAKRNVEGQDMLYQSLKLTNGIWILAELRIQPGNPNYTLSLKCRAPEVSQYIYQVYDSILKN

[10] = cytosolic pH regulators acting via V-ATPase – S. cerevisiae, pHLuorin, HTS validation (AID 504600; in the data active = response above about 15%;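 note: plate controls were DMSO for no effect and reference compound for full effect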); settings: V-ATPase proton transport, at 10 µM, stronger effect = higher value
[11] = tested on: anti-desmoglein-3 scFv antibody binding to human DSG3; test: blockers of pathogenic pemphigus antibody–desmoglein-3 binding – biochemical, validation compound set, bead-based, flow cytometry, pilot screen (AID 588368;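 active = binding below the plate cutoff, the plate median minus 3 SD, with a reading above zero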;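 note: signal is the median channel fluorescence of bead-bound GFP antibody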); settings: Protein G beads, DSG3-Fc, scFv-GFP binding, at 10 µM, stronger effect = lower value
[12] = tested on: Botulinum neurotoxin type F light chain protease (Clostridium botulinum); test: Clostridium botulinum type F light chain protease inhibitors, microsphere substrate cleavage, validation (AID 588459); settings: multiplex microsphere protease substrate cleavage assay, flow cytometry; at 10 µM; stronger effect = higher value
[13] = target: Botulinum neurotoxin type A (Clostridium botulinum) (UniProt P0DPI0); test: BoNT/A light chain protease inhibitors, biochemical, multiplex microsphere flow cytometry, validation set (AID 588460); settings: at 10 µM, stronger effect = higher value
[14] = target: Lethal factor (Bacillus anthracis) (UniProt P15917); test: Bacillus anthracis lethal factor inhibition, microsphere flow cytometry protease assay, validation at 10 µM (AID 588461); settings: multiplex microsphere protease cleavage assay, stronger effect = higher value
[15] = target: ATP-binding cassette sub-family B member 6 (Homo sapiens) (UniProt Q9NP58); test: blockers of ABCB6-driven porphyrin uptake – K562-ABCB6 cells, flow cytometry, validation set, pilot screen (AID 588550;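 active = inhibition above the screen-wide mean plus 3 SD, about 51%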;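 note: 0% = DMSO wells and 100% = benzethonium chloride 70 µM positive control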); settings: K562-ABCB6 porphyrin accumulation, 1 h, at 10 µM, stronger effect = higher value
Sequence of ATP-binding cassette sub-family B member 6 (Homo sapiens) (Q9NP58 whole entry, looked up): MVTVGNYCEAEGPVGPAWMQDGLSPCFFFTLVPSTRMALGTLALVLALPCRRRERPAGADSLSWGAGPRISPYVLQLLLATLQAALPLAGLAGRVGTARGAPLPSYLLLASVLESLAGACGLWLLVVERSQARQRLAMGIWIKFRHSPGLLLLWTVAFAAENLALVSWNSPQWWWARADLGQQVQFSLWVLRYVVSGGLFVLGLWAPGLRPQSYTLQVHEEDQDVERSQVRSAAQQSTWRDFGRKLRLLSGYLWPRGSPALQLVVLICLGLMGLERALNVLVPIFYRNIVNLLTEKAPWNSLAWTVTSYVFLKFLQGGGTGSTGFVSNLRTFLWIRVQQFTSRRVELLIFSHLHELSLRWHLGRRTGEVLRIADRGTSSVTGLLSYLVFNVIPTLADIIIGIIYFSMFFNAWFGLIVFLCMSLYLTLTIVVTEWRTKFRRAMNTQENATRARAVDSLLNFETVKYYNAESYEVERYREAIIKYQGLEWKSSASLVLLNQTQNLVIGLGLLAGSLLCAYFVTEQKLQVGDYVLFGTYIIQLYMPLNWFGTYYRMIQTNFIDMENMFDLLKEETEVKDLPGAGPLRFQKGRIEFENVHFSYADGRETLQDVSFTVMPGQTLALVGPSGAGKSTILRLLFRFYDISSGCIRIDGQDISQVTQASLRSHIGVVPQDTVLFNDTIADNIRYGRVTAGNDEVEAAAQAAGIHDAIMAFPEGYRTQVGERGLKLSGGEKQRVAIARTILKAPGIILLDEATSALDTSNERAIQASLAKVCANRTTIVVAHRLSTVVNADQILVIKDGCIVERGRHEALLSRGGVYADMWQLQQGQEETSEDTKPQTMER

[16] = AML differentiation inducers, ER-HoxA9 marrow cells – cell-based, GFP/MAC1 double positive, flow cytometry, validation set, primary screen (AID 588685;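 active = differentiation response of at least 50%, scaled between solvent and reference control, from cells with both markers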;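 note: compound exposure lasts four days before antibody staining and flow analysis; 0% = DMSO wells and 100% = 5 µM fulvestrant positive control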); settings: stronger effect = higher value
[17] = Nile Red efflux blockade in pump-expressing yeast – validation compound set, multiplex, phenotypic, pilot screen (AID 588506;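 active = efflux inhibition above 0.42, the validation set average plus 4 SD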;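 note: Nile Red retained in cells so higher fluorescence means more efflux inhibition; 0 = negative control wells and 1 = enniatin B 25 µM full block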); settings: S. cerevisiae pump-expressing triplex, Nile Red efflux flow cytometry; at 10 µM; stronger effect = higher value

SMILES	percent of DMSO control GFP [1]	GFP response vs DMSO [2]	percent response of DMSO control [3]	GFP response vs DMSO [4]	double positive events [5]	vesicle binding response [5]	inhibition [6]	superoxide response (% of plate) [7]	aptamer binding inhibition [8]	inhibition [9]	response [10]	binding (% of control) [11]	inhibition [12]	inhibition [13]	inhibition [14]	inhibition [15]	differentiation response [16]	efflux inhibition (fraction of control) [17]
C[C@@H]1O[C@@H](O[C@H]2C[C@@H](O)[C@]3(CO)[C@H]4[C@H](O)C[C@]5(C)[C@@H](C6=CC(=O)OC6)CC[C@]5(O)[C@@H]4CC[C@]3(O)C2)[C@H](O)[C@H](O)[C@H]1O	108% (inactive)	104% (inactive)	102% (inactive)	107% (inactive)	69%	183% (inactive)	1.44% (inactive)	103% (inactive)	7% (inactive)	-1.72% (inactive)	0.97% (inactive)	101% (inactive)	0.6% (inactive)	-0.5% (inactive)	0.4% (inactive)	4% (inactive)	1.91% (inactive)	–
C[C@H]1CCC/C=C/C2C[C@H](O)CC2[C@H](O)/C=C/C(=O)O1 (stereo partly drawn)	106% (inactive)	111% (inactive)	99.7% (inactive)	100% (inactive)	62.5%	166% (inactive)	0.25% (inactive)	92.8% (inactive)	1% (inactive)	–	-4.42% (inactive)	85.8% (inactive)	4% (inactive)	-0.8% (inactive)	2.7% (inactive)	17% (inactive)	32% (inactive)	0.31 (inactive)
O=C(CCCN1CCC2(CC1)C(=O)NCN2c1ccccc1)c1ccc(F)cc1	98.9% (inactive)	95.7% (inactive)	102% (inactive)	110% (inactive)	62.6%	187% (inactive)	8.25% (inactive)	85.3% (inactive)	-1% (inactive)	-9.7% (inactive)	1.45% (inactive)	103% (inactive)	–	–	0.5% (inactive)	-1% (inactive)	3.88% (inactive)	0.12 (inactive)
CC(Cc1ccccc1)NCC(=O)Nc1cc(N(C)C)nc2ccccc12 (stereo not drawn)	101% (inactive)	107% (inactive)	93.9% (inactive)	105% (inactive)	52.9%	191% (inactive)	-40.4% (inactive)	93.7% (inactive)	5% (inactive)	-8.4% (inactive)	-1.24% (inactive)	99.3% (inactive)	11.6% (inactive)	6.4% (inactive)	0.6% (inactive)	8% (inactive)	-18% (inactive)	-0.31 (inactive)
COc1ccc(Cc2nccc3cc(OC)c(OC)cc23)cc1OC	101% (inactive)	96.7% (inactive)	94.9% (inactive)	98.7% (inactive)	59.9%	146% (inactive)	–	96% (inactive)	4% (inactive)	-1.6% (inactive)	-0.83% (inactive)	108% (inactive)	1.7% (inactive)	0.2% (inactive)	3.7% (inactive)	4% (inactive)	6.49% (inactive)	0.49 (active)
C[N+]1(C)[C@@H]2CC(OC(=O)[C@H](CO)c3ccccc3)C[C@H]1[C@@H]1O[C@@H]12 (stereo partly drawn)	97.8% (inactive) and 102% (inactive)	104% (inactive) and 114% (inactive)	99.7% (inactive) and 92% (inactive)	94.8% (inactive) and 112% (inactive)	62.3% and 61.3%	109% (inactive) and 5740% (inactive)	12.3% (inactive) and -9.98% (inactive)	103% (inactive) and 114% (inactive)	-1% (inactive) and 1% (inactive)	5.6% (inactive) and -2.35% (inactive)	3.4% (inactive) and -1.88% (inactive)	99.6% (inactive) and 101% (inactive)	-3.5% (inactive) and 1.5% (inactive)	-1.8% (inactive) and 0.7% (inactive)	-5.6% (inactive) and 13.1% (inactive)	-8% (inactive) and 5% (inactive)	-6.03% (inactive) and -15.2% (inactive)	–
O=c1[nH]c2ccccc2n1CCCN1CCC(n2c(=O)[nH]c3cc(Cl)ccc32)CC1	99.1% (inactive)	109% (inactive)	91% (inactive)	112% (inactive)	55.1%	240% (inactive)	-4.52% (inactive)	114% (inactive)	1% (inactive)	-6.83% (inactive)	-0.17% (inactive)	101% (inactive)	–	1.3% (inactive)	-2.2% (inactive)	2% (inactive)	-34.4% (inactive)	-0.1 (inactive)
O=C1CC[C@@]2(O)[C@H]3Cc4ccc(O)c5c4[C@@]2(CCN3CC2CC2)[C@H]1O5	98.3% (inactive)	126% (inactive)	96.6% (inactive)	84.7% (inactive)	63.4%	207% (inactive)	1.61% (inactive)	95.9% (inactive)	2% (inactive)	-0.81% (inactive)	1.19% (inactive)	107% (inactive)	–	–	–	14% (inactive)	-3.28% (inactive)	-0.02 (inactive)
CN[C@H]1C[C@H]2O[C@@](C)([C@H]1OC)n1c3ccccc3c3c4c(c5c6ccccc6n2c5c31)C(=O)NC4	104% (inactive)	105% (inactive)	107% (inactive)	84.1% (inactive)	64%	105% (inactive)	-86.6% (inactive)	–	–	0.54% (inactive)	1.34% (inactive)	–	–	–	6.2% (inactive)	-76% (inactive)	12% (inactive)	0.14 (inactive)
Cc1cccc(C)c1NC1=NCCCS1	94.7% (inactive)	104% (inactive)	94.9% (inactive)	91.3% (inactive)	62.8%	180% (inactive)	13.8% (inactive)	97.2% (inactive)	2% (inactive)	15.3% (inactive)	1.52% (inactive)	102% (inactive)	-2.3% (inactive)	-0.6% (inactive)	1.9% (inactive)	5% (inactive)	-9.89% (inactive)	0.18 (inactive)
C[N+]1(C)CCN(c2ccccc2)CC1	103% (inactive)	94.8% (inactive)	107% (inactive)	87.3% (inactive)	53.4%	172% (inactive)	-1.17% (inactive)	93.3% (inactive)	0% (inactive)	-8.27% (inactive)	1.95% (inactive)	100% (inactive)	-7.6% (inactive)	-1% (inactive)	-6.3% (inactive)	12% (inactive)	-14.7% (inactive)	-0.2 (inactive)
CC[C@@H](CO)NC(=O)[C@@H]1C=C2c3cccc4c3c(cn4C)C[C@H]2N(C)C1	103% (inactive)	103% (inactive)	99.8% (inactive)	90.3% (inactive)	59.1%	158% (inactive)	8.15% (inactive)	108% (inactive)	2% (inactive)	0.36% (inactive)	-0.46% (inactive)	104% (inactive)	–	–	-6.6% (inactive)	7% (inactive)	1.41% (inactive)	0.56 (active)
Cc1cc(Cl)ccc1OCC(=O)O	96.8% (inactive)	93.8% (inactive)	109% (inactive)	105% (inactive)	60.3%	188% (inactive)	7.22% (inactive)	108% (inactive)	-4% (inactive)	-8.4% (inactive)	-14.2% (inactive)	111% (inactive)	-6.1% (inactive)	-0.1% (inactive)	2.4% (inactive)	10% (inactive)	-24.4% (inactive)	-0.35 (inactive)
COc1ccc(C(=O)N2CCCC2=O)cc1	104% (inactive)	107% (inactive)	105% (inactive)	130% (inactive)	61.6%	241% (inactive)	-6.23% (inactive)	94.5% (inactive)	-4% (inactive)	61% (active)	2.82% (inactive)	100% (inactive)	–	–	–	4% (inactive)	3.88% (inactive)	-0.04 (inactive)
c1ccc(Cn2ccnc2)cc1	97.4% (inactive)	97.9% (inactive)	90% (inactive)	99.4% (inactive)	63.8%	185% (inactive)	14.7% (inactive)	92.9% (inactive)	12% (inactive)	0.17% (inactive)	4.53% (inactive)	97.7% (inactive)	5.2% (inactive)	0.1% (inactive)	-0.1% (inactive)	9% (inactive)	-16.4% (inactive)	0.03 (inactive)
CCN(CC)C(=O)N[C@H]1C[C@@H]2c3cccc4[nH]cc(c34)C[C@H]2N(C)C1	101% (inactive)	107% (inactive)	101% (inactive)	94% (inactive)	62.5%	197% (inactive)	-11.9% (inactive)	–	-2% (inactive)	28.7% (inactive)	-1.97% (inactive)	101% (inactive)	-2.6% (inactive)	-1.3% (inactive)	-36% (inactive)	-252% (inactive)	21.8% (inactive)	0.36 (inactive)
CC(C)(C)NCC(O)c1cc(Cl)c(N)c(Cl)c1 (stereo not drawn)	104% (inactive)	102% (inactive)	97.6% (inactive)	99.1% (inactive)	60.7%	138% (inactive)	-21.2% (inactive)	94.5% (inactive)	-1% (inactive)	-12.6% (inactive)	1.54% (inactive)	112% (inactive)	2.9% (inactive)	2.2% (inactive)	6.8% (inactive)	2% (inactive)	17.4% (inactive)	-0.28 (inactive)
[N-]=[N+]=NC1C[C@H](n2ccc(=O)[nH]c2=O)O[C@@H]1CO (stereo partly drawn)	101% (inactive)	99.9% (inactive)	106% (inactive)	101% (inactive)	56.5%	185% (inactive)	9.09% (inactive)	97.1% (inactive)	-2% (inactive)	42% (inactive)	-3.04% (inactive)	97.7% (inactive)	0.8% (inactive)	-1.5% (inactive)	-5.9% (inactive)	6% (inactive)	-21.2% (inactive)	0.03 (inactive)
